Some test systems named below: NCI-H23 lung; NCI-H226 lung; NCI-H322M lung; HOP-62 NSCLC; NCI-H460 lung; NCI-H522 lung; A549/ATCC NSCLC; 786-0 renal; DU-145 prostate; K-562 leukemia; MALME-3M melanoma; MDA-MB-231 breast; RXF 393 renal; SF-268 CNS; SF-539 CNS; UACC-257 melanoma; M14 melanoma; HCT-15 colon; SF-295 CNS; COLO 205 colon.
Common to all, as to assay: NCI-60 one-dose screen, 48 h (100 = growth as untreated, 0 = no growth, -100 = all killed)
Common to all, as to details: 10 µM unless noted

Compounds without any hit were thinned out: in the full panel of roughly 83,000, 20% have a hit.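 Negative percent growth values reflect cell death: -40 means 40% of the cells present at the start died, and -100 means all died.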 A number with no mark means an inactive call. Calls of active or inactive are those of the source. How the source made its calls: active means growth percent below 10; inactive means the rest.

For `CC/C(=C\c1ccc(N(C)C)cc1)c1nc2ccccc2c(=O)[nH]1`, the growth in the test on NCI-H23 lung was 121%; with NCI-H226 lung, 110%; in the test on NCI-H322M lung, 104%; in the test on HOP-62 NSCLC, 108%; in the test on NCI-H460 lung, 102%; in the test on NCI-H522 lung, 103%. For the same molecule, the growth in the test with A549/ATCC NSCLC is 98%; in the test with 786-0 renal it was 94.6%; with DU-145 prostate it was 105%; in the test with K-562 leukemia, 71.4%; in the test on MALME-3M melanoma, 144%; with MDA-MB-231 breast, 91.2%. Further, the growth in the test with RXF 393 renal was 99.6%; in the test with SF-268 CNS it was 92.9%; with SF-539 CNS, 106%; in the test with UACC-257 melanoma it was 111%; in the test with M14 melanoma, 121%; in the test on HCT-15 colon, 99.8%.

For the molecule `Cn1c(N)c(N=O)c(=O)[nH]c1=O`, the growth in the test with NCI-H23 lung is 104%; in the test on NCI-H226 lung, 106%; with NCI-H322M lung, 112%; in the test with HOP-62 NSCLC, 103%; in the test with NCI-H460 lung, 107%; in the test with NCI-H522 lung, 91.8%. Further, the growth with A549/ATCC NSCLC is 97.9%; in the test on 786-0 renal, 101%; with DU-145 prostate, 112%; in the test on K-562 leukemia, 93.3%; with MALME-3M melanoma it was 104%; in the test with MDA-MB-231 breast, 112%. The growth is 114% in the test with RXF 393 renal; 110% with SF-268 CNS; 114% in the test on SF-295 CNS; 105% in the test on SF-539 CNS; 107% in the test on UACC-257 melanoma; 97.9% with M14 melanoma. In addition, in the test on HCT-15 colon, the growth was 112%.

With `COc1ccc(-c2cn(-c3ccccc3)c(-c3ccccc3)n2)cc1OC`, the growth in the test on NCI-H23 lung is 75.7%; in the test with NCI-H226 lung, 62.4%; in the test on NCI-H322M lung, 88.4%; in the test on HOP-62 NSCLC, 102%; with NCI-H460 lung, 70.5%; with NCI-H522 lung it was 75.4%. Also, the growth was 85.8% in the test on A549/ATCC NSCLC; 83.7% in the test with 786-0 renal; -22.9% (active) in the test on DU-145 prostate; 14.8% with K-562 leukemia; 111% in the test on MALME-3M melanoma; 73.8% in the test on MDA-MB-231 breast. The growth is 102% in the test on RXF 393 renal; 47.9% in the test on SF-268 CNS; 94.7% in the test with SF-295 CNS; 79.6% with SF-539 CNS; 105% in the test on UACC-257 melanoma; 87% in the test on M14 melanoma. In addition, the growth with HCT-15 colon is 17.1%.

Consider `Cc1[nH]n(C(N)=S)c(=O)c1N=Nc1ccc(F)c(Cl)c1`, for which the growth with NCI-H23 lung is 102%; in the test on NCI-H226 lung, 87%; with NCI-H322M lung, 110%; in the test on HOP-62 NSCLC it was 92.1%; with NCI-H460 lung it was 114%; with NCI-H522 lung it was 94.6%. For the same molecule, the growth with A549/ATCC NSCLC is 106%; in the test with 786-0 renal, 95.6%; in the test with DU-145 prostate, 100%; with K-562 leukemia, 95.3%; with MALME-3M melanoma, 110%; in the test on MDA-MB-231 breast, 89.1%. In addition, the growth in the test with RXF 393 renal is 131%; in the test on SF-268 CNS it was 92.2%; in the test with SF-295 CNS, 103%; in the test with SF-539 CNS, 108%; in the test on UACC-257 melanoma, 124%; in the test with M14 melanoma it was 100%. Moreover, the growth in the test with HCT-15 colon is 104%.

For the molecule `Cn1[nH]cc(/C=N/C(N)=O)c1=O`, the growth is 104% with NCI-H23 lung; 111% in the test on NCI-H226 lung; 124% with NCI-H322M lung; 111% with HOP-62 NSCLC; 109% in the test on NCI-H460 lung; 121% with NCI-H522 lung. In addition, the growth in the test with A549/ATCC NSCLC is 106%; in the test with 786-0 renal, 99.8%; in the test with COLO 205 colon, 110%; with K-562 leukemia, 103%; in the test on MALME-3M melanoma, 121%; in the test on MDA-MB-231 breast, 101%. For the same molecule, the growth in the test on SF-295 CNS was 115%; with SF-539 CNS, 113%; with UACC-257 melanoma, 119%; with M14 melanoma, 107%; in the test with HCT-15 colon, 105%.

For the molecule `OC(CCC(O)(c1ccccc1)c1ccccc1)(c1ccccc1)c1ccccc1`, the growth was 80% with NCI-H23 lung; 86.6% with NCI-H226 lung; 102% in the test on NCI-H322M lung; 114% in the test on HOP-62 NSCLC; 19.9% in the test on NCI-H460 lung; 89.8% in the test on NCI-H522 lung. Moreover, the growth in the test on A549/ATCC NSCLC is 68.7%; in the test on 786-0 renal it was 105%; in the test with COLO 205 colon, 103%; in the test with K-562 leukemia, 5.52% (active); in the test with MALME-3M melanoma, 100%; in the test on MDA-MB-231 breast, 81.5%. The growth in the test on RXF 393 renal was 80%; in the test on SF-295 CNS, 65.1%; with SF-539 CNS, 115%; in the test on UACC-257 melanoma it was 82.8%; with M14 melanoma, 96.1%; with HCT-15 colon it was 100%.

As for `O=Cc1c[nH]c2ccc(NC(=O)OCc3ccccc3)cc12`, the growth was 95.4% with NCI-H23 lung; 89.7% in the test on NCI-H226 lung; 88.6% with NCI-H322M lung; 105% in the test on HOP-62 NSCLC; 68.4% in the test on NCI-H460 lung; 94.1% in the test on NCI-H522 lung. Further, the growth in the test with A549/ATCC NSCLC was 106%; in the test on 786-0 renal, 95.8%; in the test with DU-145 prostate it was 113%; in the test on K-562 leukemia it was 72.2%; in the test on MALME-3M melanoma, 186%; in the test on MDA-MB-231 breast, 88.4%. Moreover, the growth in the test on RXF 393 renal is 96.6%; in the test on SF-268 CNS it was 102%; in the test with SF-539 CNS, 110%; with UACC-257 melanoma it was 85.6%; with M14 melanoma, 105%; in the test with HCT-15 colon it was 67.1%.

Take `O=C(Nc1cccc(-n2cc(-c3ccncc3)c(-c3ccc(O)c(Cl)c3)n2)c1)Nc1ccc(Cl)c(C(F)(F)F)c1`: the growth with NCI-H23 lung was 1.11% (active); in the test on NCI-H226 lung, 20.2%; in the test with NCI-H322M lung, -17.7% (active); in the test on HOP-62 NSCLC, 4.91% (active); with NCI-H460 lung, 3.16% (active); in the test on NCI-H522 lung, -7.92% (active). In addition, the growth in the test with A549/ATCC NSCLC was -14.8% (active); with 786-0 renal, -6.01% (active); in the test with DU-145 prostate it was 4.68% (active); with K-562 leukemia it was 4.8% (active); with MALME-3M melanoma, -24% (active); with MDA-MB-231 breast it was -34.8% (active). The growth in the test with RXF 393 renal is -21% (active); with SF-268 CNS, 3.1% (active); in the test on SF-295 CNS it was -25.7% (active); with SF-539 CNS it was -19.3% (active); in the test on UACC-257 melanoma it was -19.5% (active); in the test with M14 melanoma, -34% (active). In the test on HCT-15 colon, the growth is 17.3%.

Turning to `OC(Cc1cccnc1)c1ccccc1` (stereo not drawn), the growth in the test on NCI-H23 lung is 103%; in the test on NCI-H226 lung it was 107%; in the test with NCI-H322M lung it was 95.9%; in the test on HOP-62 NSCLC it was 105%; in the test with NCI-H460 lung, 98%; in the test with NCI-H522 lung it was 101%. Also, the growth in the test with A549/ATCC NSCLC is 94.8%; in the test on 786-0 renal, 108%; in the test on COLO 205 colon it was 114%; in the test with K-562 leukemia it was 101%; with MALME-3M melanoma, 111%; in the test on MDA-MB-231 breast, 92.1%. Besides, the growth in the test with RXF 393 renal is 114%; with SF-295 CNS, 104%; in the test on SF-539 CNS, 98.6%; in the test on UACC-257 melanoma it was 101%; in the test with M14 melanoma, 106%; in the test on HCT-15 colon, 104%.

As to `COc1cc(OC)c2sc(-c3ccc(-n4cncc4-c4ccc(N)cc4)cc3)nc2c1`, the growth in the test on NCI-H23 lung was 101%; in the test with NCI-H226 lung it was 98.7%; with NCI-H322M lung it was 84.7%; in the test with HOP-62 NSCLC it was 110%; in the test with NCI-H460 lung, 78.7%; in the test on NCI-H522 lung, 84.8%. Also, the growth is 60% in the test on A549/ATCC NSCLC; 71.8% with 786-0 renal; 80.3% in the test on DU-145 prostate; 59.9% with K-562 leukemia; 84.4% with MALME-3M melanoma; 87.3% with MDA-MB-231 breast. The growth in the test with RXF 393 renal is 81.5%; in the test on SF-268 CNS, 74.5%; in the test with SF-295 CNS, 48.1%; in the test on SF-539 CNS, 84.6%; with UACC-257 melanoma, 69.8%; with M14 melanoma, 76.4%.

The values above are taken from PubChem BioAssay (NCI).
